# SMN2 splice enh: increases expression of the SMN2 splice variant. HEK293 SMN2-luciferase splicing reporter, luminescence, 30-36 h. 210,000 tested, 2.8% active. AID 1458. Potency, µM (top dose mostly 46.1 µM), most hits filed as activators; further: nearly all actives have a fitted effect of over 55% in size
#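 qHTS luciferase splicing reporter: luminescence rises when SMN2 exon 7 is included in transfected HEK293 cells. Compound exposure lasted 30-36 h at 37C, with 4.5 mM final sodium butyrate as control, followed by a ONE-Glo read.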
# ELG1 genotox: induces genotoxicity in HEK293T cells with luciferase-tagged ELG1 | HEK293T ELG1-luciferase reporter, luminescence, 16 h | Potency, µM (series often up to 46 µM), most hits filed as activators | 330,000 tested, 1.3% active | AID 504466; further: nearly all actives have a fitted effect of over 60% in size
#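 After overnight (16 hr) compound treatment at 37 °C, ELG1-luciferase HEK293T cells were lysed with ONE-Glo; luminescence quantified 30 min later at room temperature.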
# KinaseGlo FLuc: blocks Kinase-Glo luciferase, a counter-screen artifact | Q27757 | Kinase-Glo luciferase, ATP luminescence, 8 min | Potency, µM (highest dose often 38.3 µM), actives largely listed as inhibitors | 200,000 tested, 0.28% active | AID 1379; further: nearly all actives have a fitted effect of over 60% in size
#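 Luminescence was the read-out, taken after 8-minute incubation at ambient temperature. Luciferase turned over luciferin with 10 uM ATP in imidazole pH 7.2 buffer containing KCl, MgCl2, Tween 20 and BSA.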
# NPC1 promoter act: NPC1 promoter activation; Potency, µM (titrated, usually from 9.22 µM), usual class: activators; 320,000 tested, 2.4% active; Huh7 NPC1 promoter luciferase reporter, 24 h; further: nearly all actives have a fitted effect of over 60% in size
#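 Luminescence from an NPC1 promoter-driven luciferase reporter in stably transfected Huh7 cells was measured after 24 h compound treatment at 37 °C, followed by 10 min ambient incubation with luciferase detection reagent.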
# FLuc counter: firefly luciferase modulation, counter-screen for miR-21 project; P08659; purified FLuc, Km substrates, luminescence inhibition; Potency, µM (titrated, usually from 57.5 µM), usual class: inhibitors; 360,000 tested, 6.9% active; AID 588342; further: nearly all actives have a fitted effect of over 55% in size
# Target sequence (P08659 whole entry, looked up): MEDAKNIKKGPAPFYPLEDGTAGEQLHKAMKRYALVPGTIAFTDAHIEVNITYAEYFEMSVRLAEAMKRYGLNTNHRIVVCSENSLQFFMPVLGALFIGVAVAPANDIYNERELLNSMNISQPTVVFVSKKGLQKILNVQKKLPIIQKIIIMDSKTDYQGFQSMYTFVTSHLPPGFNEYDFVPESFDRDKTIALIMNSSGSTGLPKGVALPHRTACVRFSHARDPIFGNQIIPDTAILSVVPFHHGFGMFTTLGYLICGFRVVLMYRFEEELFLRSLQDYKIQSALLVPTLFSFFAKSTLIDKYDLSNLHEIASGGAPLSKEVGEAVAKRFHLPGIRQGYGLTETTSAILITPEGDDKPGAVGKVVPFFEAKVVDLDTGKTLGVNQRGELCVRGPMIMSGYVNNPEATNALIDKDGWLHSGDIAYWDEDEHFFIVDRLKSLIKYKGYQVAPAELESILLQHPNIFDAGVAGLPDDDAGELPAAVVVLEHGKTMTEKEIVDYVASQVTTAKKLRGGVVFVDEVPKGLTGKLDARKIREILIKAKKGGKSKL
#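 Purified P. pyralis luciferase, 10 nM final, with Km-level 10 uM D-luciferin and 10 uM ATP in 50 mM Tris acetate pH 7.5, 10 mM Mg acetate, 0.01% Tween-20, 0.05% BSA; 6-point qHTS titration about 60 µM downward; luminescence read.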
# Rab9 promoter act: Rab9 promoter activation | Huh7 Rab9 promoter-luciferase reporter, luminescence, 24 h | Potency, µM (doses to about 9.22 µM), hits mostly activators | 320,000 tested, 2.8% active | AID 485297; further: nearly all actives have a fitted effect of over 60% in size
#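 Huh7 cells stably carrying a Rab9 promoter-luciferase reporter, 1500 cells per well in OP-MEM I with 10% FBS, treated with compound 24 hours at 37C. Luciferase activity read by luminescence after 10 minutes with Amplite reagent.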
# Numbers stand for hits; – = inactive; ? = inconclusive; · = no result given; [ ] = another dose, or the depositor's remark. Only some compounds are listed: those with a hit (about 7.4% of all), similar ones and a draw of the others. The call rests on the fitted dose curve; in most records, active means well fitted curve in the direction sought with a large enough effect; inconclusive means small, poorly fitted or top-dose-only effect, or another doubt; inactive means no such curve, though single readings can be large; an effect the other way counts as inactive or inconclusive.
SMILES,SMN2 splice enh,ELG1 genotox,KinaseGlo FLuc,NPC1 promoter act,FLuc counter,Rab9 promoter act
CC1(C)CC(=O)CC(C)(C)N1OC(=O)c1ccncc1,·,–,–,–,–,–
COc1ccc2c3c(cccc13)N(C)N=C2C,–,–,–,–,–,–
CC(=O)Nc1cccc(C(=O)N/N=C/c2ccc(C)o2)c1,–,–,–,–,–,–
S=C(Nc1ccc(Br)cc1)NC1CCCC1,11µM,–,–,–,12µM,?
Cc1cc(N=Nc2ccc(C)c(N=Nc3cc(C)c(N)cc3N)c2)c(N)cc1N,·,2.31µM,·,2.82µM,0.536µM,2.82µM
Brc1ccc(NC2=Nc3ccccc3CC2)cc1,10µM,–,–,3.16µM,3.79µM,?
Cn1c(C(=O)NCC2CCCO2)cc2oc3ccccc3c21 (stereo not drawn),–,?,–,2.8µM,13µM,1.6µM
CCOC(=O)COc1ccc(-c2nnc(-c3ccccc3)o2)cc1,·,–,–,–,6µM,–
O=C(O)[C@H]1CCCC[C@H]1C(=O)Nc1ccc(Nc2ccccc2)cc1,–,–,–,–,?,–
O=C(/C=C\Nc1ccccc1Br)c1ccc2c(c1)OCO2,3.2µM,?,10µM,?,0.085µM,0.45µM
CC12C(=O)N(Cc3ccco3)C(=O)C1C1c3ccccc3C2c2ccccc21 (stereo not drawn),–,–,–,–,–,–
CSc1nc2cc(Oc3cccc(Cl)c3Cl)c(Cl)cc2[nH]1,·,·,·,–,?,–
O=C1CC(c2ccc3c(c2)OCO3)Sc2nc3ccccc3n21 (stereo not drawn),?,?,–,4µM,1.5µM,–
Oc1cc2c(cc1O)[C@H]1c3ccc(O)c(O)c3OC[C@@]1(O)C2,–,–,–,–,15µM,–
Cn1c(C(=O)NCCc2c[nH]c3ccccc23)cc2sccc21,–,15µM,–,?,12µM,?
Nc1nc(-c2ccc3c(c2)OCCO3)c(CC(=O)O)s1,·,–,·,–,?,–
Cc1ccccc1NS(=O)(=O)c1ccc(C(=O)N(C)CC(=O)Nc2ccccc2Br)cc1,·,–,·,·,·,·
COc1ccc(-c2cc3ncc(C(C)=O)c(C)n3n2)cc1,11.2µM,?,–,2.24µM,?,1.26µM
CC1(C)CC(NC(=O)c2sc3cc(Cl)ccc3c2Cl)CC(C)(C)N1,–,–,–,–,–,–
COc1ccc(OCCNC(=O)/C=C/c2ccccc2)cc1,–,–,–,–,–,–
CCC(=O)Nc1nc(-c2ccccc2)ns1,11µM,–,–,4µM,15µM,2µM
COc1ccc(CCNC(=O)c2nn(C)c3c2CS(=O)(=O)c2ccccc2-3)c(OC)c1,·,–,·,–,–,–
Cc1[nH]nc(N)c1N=Nc1ccc(Br)cc1,–,–,–,–,?,–
O=C(Oc1ccc2c(c1)OCO2)c1cccs1,?,–,–,–,11µM,–
Clc1ccc(C2=NNC(=NCc3ccccc3)SC2)cc1,–,–,–,?,17µM,?
SMILES,SMN2 splice enh,ELG1 genotox,KinaseGlo FLuc,NPC1 promoter act,FLuc counter,Rab9 promoter act
O=C(/C=C/c1cccs1)N1CCCCC1,18µM,?,–,–,?,–
COc1ccc(/C=C2\CCn3c2nc2cc(C(=O)O)ccc2c3=O)cc1OC,·,–,·,–,–,–
CCC(=O)Nc1ccc2ccccc2c1,–,–,–,–,?,–
O=C(/C=C/c1cn(CC(O)CN2CCCCCC2)c2ccccc12)c1ccccc1 (stereo not drawn),–,·,·,·,–,·
Cc1ccc(-c2csc(NC(=O)CN3C(=O)CCC3=O)n2)cc1,–,–,–,–,–,–
COc1ccc(-n2nc(C(=O)NCCCN3CCOCC3)c3ccccc3c2=O)c(OC)c1,·,–,·,–,–,–
CCc1ccc(NC(=O)CSc2nc(-c3ccccc3)c(C#N)c(=O)[nH]2)cc1,·,·,·,·,11µM,·
Cc1ccc(/C=C2\C(=N)N3N=C(CC(=O)N4CCOCC4)SC3=NC2=O)o1,·,–,·,–,–,–
CC1C/C(=C/c2ccccn2)C(=O)/C(=C/c2ccccn2)C1 (stereo not drawn),–,–,–,–,–,–
Cc1ccc(-c2nc3ccccn3c2Nc2ccccc2C)s1,–,·,·,·,–,·
OCc1ncc(-c2ccccc2)s1,·,–,·,–,–,–
O=C(O)Cc1ccc(OCc2ccc(Cl)nc2)cc1,–,–,–,–,15µM,–
COc1ccccc1/C=N/NC(=O)c1sc(C)nc1C,–,–,–,–,?,–
C[C@H]1COc2c(N3CCN(C)CC3)c(F)cc3c(=O)c(C(=O)NCc4ccco4)cn1c23,–,·,–,·,·,·
COC(=O)C(C(C)C)N(Cc1cc(OC)cc(OC)c1)S(=O)(=O)CCl (stereo not drawn),·,–,·,·,·,·
Cc1cc(/C=N\NC(=O)c2cccs2)c(C)n1-c1ccc2ncccc2c1,?,?,–,2.82µM,1.35µM,1.78µM
COc1cc2c(cc1OC)C(c1ccc(-c3ccc(Cl)c(Cl)c3)o1)=NCC2,–,–,–,–,15µM,–
CC(C)=C1C2C=CC1C1C(=O)N(c3ccc4c(c3)OCO4)C(=O)C21 (stereo not drawn),–,–,–,–,–,–
COc1cccc(OC(=O)CSc2nnc(-c3ccccc3OC)o2)c1,·,·,·,·,–,·
N#CC1=C(Nc2ccc(Br)cc2)CCC1,·,?,–,–,–,–
C=CCN=C1NN=C(c2ccc3c(c2)OCCO3)CS1,–,0.58µM,10µM,1µM,0.67µM,0.45µM
Cc1ccc2cc(CCNC(=O)c3cccs3)c(=O)[nH]c2c1,10µM,?,–,3.16µM,10.7µM,?
O=C(CSC(=S)N1CCCCC1)c1ccccc1,0.56µM,0.65µM,–,0.5µM,1.2µM,0.32µM
COc1ccc(-c2cc(C(=O)N3CCCCCC3)c3ccccc3n2)cc1,·,–,·,–,6.7µM,–
N#C/C(=C/c1ccc(N2CCOCC2)o1)C(=O)Nc1ccccc1,14µM,?,–,2µM,2.7µM,2µM
SMILES,SMN2 splice enh,ELG1 genotox,KinaseGlo FLuc,NPC1 promoter act,FLuc counter,Rab9 promoter act
CCNc1nc(NCC)nc(N/N=C/c2ccc(N(C)C)cc2)n1,–,–,–,–,?,–
C=CCNc1nc(C(=O)OCC(=O)c2ccc(Cl)cc2)cs1,·,–,·,–,–,–
O=C(Nc1nc(-c2ccc(-c3ccccc3)cc2)cs1)C1=COCCO1,–,–,–,–,?,–
Cc1nc(C)c(-c2csc(Nc3cccnc3)n2)s1,?,?,–,–,12µM,–
COc1ccc(-c2nc(CSCC(=O)NCc3ccco3)c(C)o2)cc1,–,–,–,–,17µM,–
Cn1cnc2cc(NCc3ccc(Cl)cc3)ccc21,·,?,·,2.5µM,17µM,0.89µM
CCOC(=O)NC(=O)CSc1nnc(C2CC2)n1Cc1ccco1,–,–,–,–,–,–
CCOC(=O)c1cnc2c(ccc3ccccc32)c1Nc1ccc(N(C)C)cc1,–,·,·,·,–,·
Cc1cc(/C=c2/sc3nc4ccccc4n3c2=O)c(C)n1-c1ccccn1,–,–,?,–,0.13µM,–

# Source: PubChem
